# Results as given in PubChem BioAssay AID1117359 (Southern Research Institute, 2015).
# The whole screen tested about 1,500 compounds, of which about 460 (31%) were called active.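 The calls were made as follows: active = viability at or below 80% at any tested concentration, marking the compound as toxic; inactive = the rest.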 The list is a sample of the results. Results with a measured potency or affinity are listed apart.
# Experiment: THP-1 cell cytotoxicity, dose response, cytotoxicity control for Vif-APOBEC3G degradation inhibitor project, THP-1 cells (AID 1117359)
# Details: THP-1 viability, CellTiter-Glo luminescence, 72 h; series mostly up to 40 µM
row,Structure (SMILES),outcome
1,CC1=CC(C)(C)n2c(O)c(N=NC(N)=S)c3c(C)c(C)cc1c32,inactive
2,COC(=O)CCC(=O)OC1(C)C(=O)C2=CN(CCCOC(C)C)C(c3ccc(OC)cc3)=CC2=C(Br)C1=O (stereo not given),inactive
3,O=C(O)C1Nc2ccc(Br)cc2C2C=CCC12 (stereo not given),inactive
4,C/C(=N\Nc1ccc2nncn2n1)c1ccc(Br)s1,inactive
5,CC(=O)Nc1ccc(/C=N/Nc2ccc(C(=O)c3c(C)cc4ccccn34)cc2[N+](=O)[O-])cc1,inactive
6,O=C1CC(Nc2ccc(N3CCOCC3)cc2)C(=O)N1c1cccc(C(F)(F)F)c1 (stereo not given),inactive
7,O=C(O)c1ccc(-n2cccc2/C=N\NC(=O)c2cc3cc(Br)ccc3o2)cc1,inactive
8,CCOC(=O)C1CCN(C(=O)Nc2ccc3nc(-c4ccco4)c(-c4ccco4)nc3c2)CC1,inactive
9,O=C(O)Cn1c(=O)c2c(c3ccccc31)CCC2,inactive
10,O=C(O)c1cccc(-n2cccc2/C=C/[N+](=O)[O-])c1,inactive
11,Cc1cccc(NC(=S)NC(=O)/C=C/c2ccco2)c1,inactive
12,CC(=O)c1ccc(S(=O)(=O)Nc2cccc(-c3ccc(N4CCOCC4)nn3)c2)cc1,inactive
13,CCCCOC(=O)CCCN1C(=O)/C(=C2\SC(=S)N(CCCC(=O)OCCCC)C2=O)SC1=S,inactive
14,Nc1ncnc2c1cnn2C1CCCCC1,inactive
15,Cc1ccc(Nc2ccc(N)cc2S(=O)(=O)O)cc1,inactive
16,CCOCCCNC(=O)C1CCN(S(=O)(=O)CC)CC1,inactive
17,CCOC(=O)N1CCC(NC(=O)c2ccc(OC)c(CN3CC(=O)N4CCCC4C3=O)c2)CC1 (stereo not given),inactive
18,C=CCN1C(=O)/C(=C\c2ccco2)C(C(=O)OC)=C1C,inactive
19,O=[N+]([O-])c1ccccc1S(=O)(=O)NC1CCCC1,inactive
20,O=C(O)c1ccc(S(=O)(=O)c2ccc([N+](=O)[O-])cc2[N+](=O)[O-])cc1,inactive
21,CCNC(=O)C1CC(=O)N(Cc2ccc(F)cc2)C(=Nc2ccc(OC)cc2)S1 (stereo not given),inactive
22,CCOC(=O)C1CC(CN2C(=O)c3ccccc3C2=O)OC1=O (stereo not given),inactive
23,CC1CCCCC1NC(=S)Nc1cccc(S(=O)(=O)N(C)C)c1 (stereo not given),inactive
24,O=C1N(Cc2cccnc2)C[C@@H]2C[C@@H](c3ccc4nsnc4c3)N3CCC[C@@]123,inactive
25,Cc1cc(NC(=O)Cc2cccs2)no1,inactive
26,CN1CCN(NC(=O)c2ccc(S(=O)(=O)N3CC4(C)CC3CC(C)(C)C4)cc2)CC1 (stereo not given),inactive
27,CCC(C)n1c(-c2cccc(S(=O)(=O)N3CCOCC3)c2)n[nH]c1=S (stereo not given),inactive
28,Cc1cc(NC(=O)Cn2cnc3c(nnn3-c3cccc(F)c3)c2=O)no1,inactive
29,COc1ccccc1NS(=O)(=O)c1cc(C(=O)NCCN2CCOCC2)ccc1Cl,inactive
30,Oc1c(CN2CCOCC2)cc(CN2CCOCC2)c(O)c1O,inactive
